Laboratory results published in PubChem BioAssay (NCI).
Compounds without any hit were thinned out: in the full panel of roughly 83,000, 20% have a hit.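 Values shown are percent growth following 48 h exposure of cells in 96-well plates to a single concentration of compound; below 10 was considered active.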 A number with no mark means an inactive call. Activity calls are given as the source filed them.

Assays:
Assay in all cases: NCI-60 one-dose screen, 48 h (100 = growth as untreated, 0 = no growth, -100 = all killed)
Conditions in all cases: 10 µM unless noted
[1] = tested on: T-47D breast
[2] = tested on: BT-549 breast
[3] = tested on: MDA-MB-435 melanoma
[4] = tested on: SW-620 colon
[5] = tested on: MCF7 breast
[6] = tested on: HCT-116 colon
[7] = tested on: HCC-2998 colon
[8] = tested on: KM12 colon

Row | SMILES | growth [1] | growth [2] | growth [3] | growth [4] | growth [5] | growth [6] | growth [7] | growth [8]
1 | C[C@]12CCc3nc(Nc4ccccc4)sc3C1=CC[C@@H]1[C@@H]2CC[C@]2(C)/C(=N/NC(N)=S)CC[C@@H]12 | 9.46% (active) | 35.4% | 30.8% | 18.2% | 24.3% | -46.2% (active) | 84.9% | 33.5%
2 | CCOC(=O)C1=C(C(=O)c2ccc(Br)cc2)C(c2ccc(Br)cc2)NC(=S)N1 (centres undefined) | 94.5% | 101% | 107% | 101% | 102% | 89.8% | 106% | 97.5%
3 | [2H]C1([2H])CCN(C(=O)C2CC2)c2cc(NS(=O)(=O)c3ccc(-c4cccc(C(N)=O)c4)cc3)ccc21 | 19.5% | 79% | -11.2% (active) | 31% | 21.4% | 81.5% | 60.1% | 19.8%
4 | O=C1CC(c2ccc3c(c2)OCO3)Nc2ccccc21 (centres undefined) | 27.5% | 42.2% | -22.6% (active) | 19.2% | 15.9% | 17% | 35.3% | 17.1%
5 | CC1(C)C(=O)/C(=C\c2ccco2)C[C@]2(C)[C@H]3CC=C4[C@@H]5C[C@](C)(C(=O)O)CC[C@]5(C)CC[C@@]4(C)[C@]3(C)CC[C@@H]12 | -8.17% [100 µM] (active) | -62.6% [100 µM] (active) | -75.1% [100 µM] (active) | -63.6% [100 µM] (active) | -43.1% [100 µM] (active) | -67% [100 µM] (active) | -90.1% [100 µM] (active) | -77.5% [100 µM] (active)
6 | CC(C)OC(=O)Nc1cc(F)ccc1F | 94.8% | 111% | 99.4% | 99.8% | 97.1% | 105% | 98.3% | 103%
7 | NC(=S)Cc1ccccc1 | 101% | 110% | 97.7% | 102% | 91% | 104% | 107% | 101%
8 | C=C(C)[C@@H]1CC[C@]2(c3ncc(C)o3)CC[C@]3(C)[C@H](CC[C@@H]4[C@@](C)(CCC#N)[C@H](C(=C)C)CC[C@]43C)[C@@H]12 | -73.4% [100 µM] (active) | -76% [100 µM] (active) | -84.6% [100 µM] (active) | -70% [100 µM] (active) | -73.3% [100 µM] (active) | -81.8% [100 µM] (active) | -80.9% [100 µM] (active) | -75.1% [100 µM] (active)
9 | CC(=O)OC[C@]12CC[C@@H]([C@@H](C)C(N)=O)[C@@H]1[C@H]1CC[C@@H]3[C@@]4(C)CC[C@H](OC(C)=O)C(C)(C)[C@@H]4CC[C@@]3(C)[C@]1(C)CC2 | -8.82% [100 µM] (active) | -55.1% [100 µM] (active) | -63.8% [100 µM] (active) | -55.1% [100 µM] (active) | -45.6% [100 µM] (active) | -84.2% [100 µM] (active) | -68.1% [100 µM] (active) | -62.1% [100 µM] (active)
10 | COc1cc2c(c(OC)c1OC)-c1cc(I)c(O)cc1[C@@H](NC(C)=O)CC2 | 69.5% | 3.61% (active) | 6.18% (active) | 31.4% | 12.5% | 11.9% | 20.8% | 15.1%
11 | O=S(=O)(c1ccc(N/N=C\c2ccccc2Cl)cc1)c1ccc(N/N=C/c2ccccc2Cl)cc1 | 76.3% | 78.6% | 86.9% | 87.6% | 68% | 80.8% | 103% | 69.9%
12 | CC1=CC[C@@H]2C(C)(C)[C@@H](O)CC[C@@]2(C)[C@@H]1COc1ccc2ccc(=O)oc2c1 | -10.1% (active) | 18% | 77.6% | 79.2% | 77.8% | 44.6% | 88% | 40.4%
13 | N#C/C(=C(/O)CCCO)c1nc2ccccc2c(=O)[nH]1 | 101% | 109% | 168% | 108% | 86.6% | 98.9% | 73.5% | 100%
14 | Cc1cccc(C[C@H](NC(=O)Nc2ccc(Cl)cc2F)C(=O)N[C@@H]2C(=O)N3C[C@H](O)C[C@H]3C(=O)N3CCCC[C@H]3C(=O)N[C@@H](C)C(=O)N3C[C@H](C)C[C@H]3C(=O)O[C@H]2C)c1 | 5.41% (active) | -9.79% (active) | -5.25% (active) | 20.7% | 6.39% (active) | -31.6% (active) | -49% (active) | -31.4% (active)
15 | Cc1ccccc1-n1nnc(C(=O)Nc2nc3ccc(F)cc3s2)c1C | 18.1% | 36.8% | 59.2% | 85.5% | 65.3% | 46.5% | 78.6% | 72.4%
16 | COc1cc2c(c(OC)c1OC)-c1ccc(NNC(N)=S)c(=O)cc1[C@@H](NC(C)=O)CC2 | 70.7% | -5.6% (active) | -12.2% (active) | 24.9% | 10.1% | 2.28% (active) | 11.4% | -35.6% (active)
17 | Fc1cc2[nH]ncc2c2c3c(c(-c4cn[nH]c4C(F)(F)F)nc12)C1CCC3C1 (centres undefined) | 3.94% (active) | -60.7% (active) | 22.8% | 2.37% (active) | 2.59% (active) | 1.87% (active) | 14.7% | 7.9% (active)
18 | COc1ccc2nc3ccccc3c(NCCNCCO)c2c1 | 4.93% (active) | 8.11% (active) | -53.8% (active) | -18.3% (active) | 2.08% (active) | -36.5% (active) | -72.5% (active) | -30.5% (active)
19 | Brc1ccc(-c2nnc3c4[nH]ccc4ncn23)cc1 | 57.6% | 94.3% | 97.8% | 94% | 75.8% | 86.4% | 96.6% | 73.4%
20 | COC(=O)c1cc(O)c2c(c1C(=O)OC)C[C@H]1[C@@H]3CC=C4C[C@@H](O)CC[C@]4(C)[C@H]3CC[C@]21C | 36% | 32.3% | 37.6% | 44.9% | 37.2% | 22% | 41.6% | 36.3%
21 | COc1cc(NCc2cn(-c3ccc(C(=O)O)cc3)nc2-c2ccc(C(=O)O)cc2)cc(OC)c1OC | 93.7% | 96.2% | 102% | 92% | 93.3% | 97.5% | 104% | 100%
22 | ClC1=C(Cl)C(Cl)=C(Cl)C1=Cc1ccccc1 | -26.4% (active) | -82.1% (active) | -54% (active) | -56.2% (active) | -29.3% (active) | -99% (active) | -82.8% (active) | -84.7% (active)
23 | Cc1cc(NN=C(c2ccc(O)cc2)c2ccc(O)cc2)c([N+](=O)[O-])cc1[N+](=O)[O-] | 33.1% | 90.8% | 47.5% | 71.4% | 32% | 28.6% | 61.9% | 37.7%
24 | CC[C@@H]1NC(=O)[C@@H]2CCCCN2C(=O)[C@@H]2CCCN2C(=O)[C@@H](NC(=O)[C@H](Cc2cc(F)cc(F)c2)NC(=O)Nc2ccc(C3CC3)cc2F)[C@H](C)OC(=O)[C@@H]2C[C@@H](C)CN2C1=O | 7.13% (active) | 5.79% (active) | 3.08% (active) | 27% | 13.4% | 4.17% (active) | -14.1% (active) | 17%
25 | N#Cc1c(N2CCOCC2)nc(=S)[nH]c1-c1ccco1 | 18.9% | 60.4% | 86.3% | 83.8% | 26.7% | 82.4% | -21% (active) | 65.3%
26 | O=C1Cc2c(sc3c(F)cccc23)C(c2ccccc2[N+](=O)[O-])N1 (centres undefined) | 78.6% | 99.6% | 108% | 79.3% | 81.4% | 85.9% | 119% | 100%
27 | CCOC(=O)c1nn(C2CCCCO2)c2ccc(NC(=O)CN3CCCC3)cc12 (centres undefined) | 102% | 94.3% | 102% | 97.2% | 95.9% | 89.9% | 101% | 103%
28 | Cc1ccc(S(=O)(=O)n2cc(C(=O)C(=O)N3CCCCC3)c3ccccc32)cc1 | 36.1% | 74.8% | 87.1% | 123% | 85.8% | 65.6% | 82.3% | 87.6%
